Laboratory results published in PubChem BioAssay (EPA / NIEHS).
“And” between values parts separate entries of the source, which are not always exact repeats. Identical values can stand only once. Inconclusive results are not listed. The source made the active and inactive calls. The calls were made as follows, unless noted: active = hit-call score of the fitted dose curve at least 0.9, where 1 is the maximum; inconclusive = response in the unintended direction; inactive = score below 0.9.

Legend:
[1] = ATG_XTT_Cytotoxicity: Cytotoxicity Assessment in the Attagene TRANS-FACTORIAL HepG2 Assay (AID 2283584);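 as to AC50: XTT signal for cell number as viability in transfected HepG2 cells; cells exposed to compound for 24 h before reading; active means loss of viability signal versus DMSO baseline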
Procedure, shortened: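 HepG2 cells transiently transfected with GAL4-UAS multiple reporter units, dosed 24 h; cytotoxicity read by XTT as loss of signal versus DMSO baseline.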

[2] = CEETOX_H295R_TESTO: CeeTox H295R High-throughput Steroidogenesis Assay for Testosterone (TESTO) (AID 2283457; active = hit-call score of the fitted dose curve at least 0.9, where 1 is the maximum; inactive = score below 0.9;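 as to AC50: cells exposed to chemicals for 48 h before medium collection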); settings: actives raise or lower the signal
Procedure, shortened: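 H295R adrenal cells, passage ≤10, exposed to chemicals for 48 h. Testosterone in medium measured by MTBE extraction and HPLC-MS/MS against a 7-point standard curve. Bidirectional fit versus DMSO; MTT viability checked in the same wells.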

[3] = test system: Thyroperoxidase (TPO), gene 54314; assay: CCTE_Simmons_AUR_rTPO: CCTE's Amplex UltraRed Assay for Thyroperoxidase (TPO) Inhibition, Simmons Lab (AID 2283662);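 also: potency for loss of signal meaning inhibition of peroxidase activity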
Procedure, shortened: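 Rat thyroid microsomes (5 ug protein) with 25 uM Amplex UltraRed and 300 uM H2O2 in 200 mM phosphate buffer, 30 min at 37C in dark; fluorescence 544/590 nm. Eight concentrations, 5 nM–87.5 uM final, 0.5% DMSO, triplicate biological replicates.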

[4] = molecular target: Cellular tumor antigen p53 (Homo sapiens) (UniProt P04637); assay: TOX21_p53_BLA_p2_ratio: Tox21 HCT-116 p53 Agonism Beta-lactamase Assay, Ratio, Phase 2 (AID 2283592)
Chain of Cellular tumor antigen p53 (Homo sapiens) (P04637 whole entry, looked up): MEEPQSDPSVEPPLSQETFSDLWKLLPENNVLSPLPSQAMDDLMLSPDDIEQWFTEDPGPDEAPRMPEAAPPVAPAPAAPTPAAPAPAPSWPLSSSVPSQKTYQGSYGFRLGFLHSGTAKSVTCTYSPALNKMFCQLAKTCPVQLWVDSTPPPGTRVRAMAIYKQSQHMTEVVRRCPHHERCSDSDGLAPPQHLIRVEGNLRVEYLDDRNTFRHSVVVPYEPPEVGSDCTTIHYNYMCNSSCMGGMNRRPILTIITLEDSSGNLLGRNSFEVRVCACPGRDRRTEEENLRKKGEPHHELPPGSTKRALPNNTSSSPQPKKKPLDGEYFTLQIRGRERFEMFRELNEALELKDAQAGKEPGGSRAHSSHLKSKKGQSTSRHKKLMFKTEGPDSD
Procedure, shortened: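 First, HCT116 reporter cells settle for 5 h at 37C. Next, DMSO compound solutions are pinned in (217-fold dilution) and left 16 h. Finally, CCF4-AM substrate is loaded 2 h at room temperature and the 460/530 nm ratio read.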

[5] = TOX21_p53_BLA_p3_viability: Viability Assessment in the Tox21 HCT-116 p53 Agonism Beta-lactamase Assay, Phase 3 (AID 2283593);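 also: cells exposed to compound for 16 h before reading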
Procedure, shortened: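 Cellular ATP was quantified by CellTiter-Glo luminescence, read after 30 min at room temperature. Beforehand, HCT116 cells (4000/well) received compound 5 h post-seeding, 217-fold diluted from DMSO, then incubated 16 h at 37C.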

[6] = molecular target: Cellular tumor antigen p53 (Homo sapiens) (UniProt P04637); assay: TOX21_p53_BLA_p3_ratio: Tox21 HCT-116 p53 Agonism Beta-lactamase Assay, Ratio, Phase 3 (AID 2283596)
Procedure, shortened: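 Cells were seeded at 4000/well, rested 5 h at 37C, then dosed with DMSO compound solutions (217-fold dilution) for 16 h. CCF4-AM substrate was loaded for 2 h at room temperature, and the 460/530 nm emission ratio was fitted for gain of signal versus DMSO.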

[7] = TOX21_p53_BLA_p4_viability: Viability Assessment in the Tox21 HCT-116 p53 Agonism Beta-lactamase Assay, Phase 4 (AID 2283597);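 also: hits lower the luminescence signal meaning cytotoxicity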
Procedure, shortened: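 4000 HCT116 cells per well; 5 h attachment; compounds from DMSO, 217-fold dilution; 16 h at 37C. Then CCF4-AM, 2 h RT, followed by CellTiter-Glo, 30 min RT, luminescence. Decrease = cytotoxicity.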

[8] = molecular target: Cellular tumor antigen p53 (Homo sapiens) (UniProt P04637); assay: TOX21_p53_BLA_p5_ratio: Tox21 HCT-116 p53 Agonism Beta-lactamase Assay, Ratio, Phase 5 (AID 2283599)
Procedure, shortened: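 Beta-lactamase reporter ratio (blue 460 nm over green 530 nm, 405 nm excitation) after 2 h CCF4-AM loading, in HCT-116 cells exposed 16 h at 37 C to compounds pinned at 217-fold dilution. Increases relative to DMSO baseline scored.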

[9] = TOX21_p53_BLA_p5_viability: Viability Assessment in the Tox21 HCT-116 p53 Agonism Beta-lactamase Assay, Phase 5 (AID 2283600)
Procedure, shortened: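 Decreased CellTiter-Glo luminescence denotes lost viability. Exposure: 16 h at 37C, 5% CO2, with compounds from DMSO stocks diluted 217-fold in wells of 4000 cells.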

[10] = molecular target: Cellular tumor antigen p53 (Homo sapiens) (UniProt P04637); assay: TOX21_p53_BLA_p4_ratio: Tox21 HCT-116 p53 Agonism Beta-lactamase Assay, Ratio, Phase 4 (AID 2283601)
Procedure, shortened: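 Signal is the blue/green (460nm/530nm) ratio of cleaved versus uncleaved CCF4-AM substrate, read after 2 h substrate loading. Cells were HCT116 carrying the p53-responsive beta-lactamase reporter, dosed 16 h at 37C, 5% CO2; CellTiter-Glo measured in parallel.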

N#Cc1ccccc1O
outcome [1]: inactive

O=C(Cl)c1ccc(Cl)cc1Cl
outcome [1]: inactive

CCN(CC)c1ccc(C=O)cc1
outcome [2]: inactive
outcome [1]: inactive

CCn1c2ccccc2c2ccccc21
AC50 [2]: 50 µM (active)
outcome [1]: inactive

CCOC(C=C(C)CCC=C(C)C)OCC
outcome [1]: inactive

CCOCOCC
outcome [2]: inactive
outcome [1]: inactive

CCN(CC)c1ccc(C=O)c(O)c1
outcome [1]: inactive

CCCCCCCCCc1ccc(OCCO)cc1
outcome [2]: inactive
outcome [1]: inactive
AC50 [3]: 38.5 µM (active)

OCCCc1cccnc1
outcome [1]: inactive

CCOCN(C(=O)CS(=O)(=O)O)c1c(C)cccc1CC
outcome [1]: inactive

O=C1OC(=O)c2ccc3c4c(ccc1c24)C(=O)OC3=O
outcome [1]: inactive

CCCC(=O)OCC(COC(=O)CCC)OC(=O)CCC
outcome [1]: inactive

CC(C)C(=O)OCc1ccccc1
outcome [1]: inactive

O=C1C=CC(=O)N1c1ccccc1
outcome [2]: inactive
outcome [1]: inactive
AC50 [4]: 80.4 µM (active)
AC50 [5]: 87.1 µM (active)
AC50 [6]: 86.8 µM (active)
AC50 [7]: 84.5 µM (active)
AC50 [8]: 85.3 µM (active)
AC50 [9]: 74.9 µM (active)
AC50 [10]: 77.5 µM (active)

CC1CCCCC1
outcome [2]: inactive
outcome [1]: inactive

Nc1cccnc1N
outcome [1]: inactive

CCCCCCCCCCCCC[N+](C)(C)Cc1ccccc1
outcome [2]: inactive
AC50 [1]: 31.7 µM (active)
AC50 [3]: 25.5 µM (active)

Cc1cccc(C)n1
outcome [2]: inactive
outcome [1]: inactive

CC(=O)C=O
outcome [1]: inactive

Oc1ccc2c(c1)CCC2
outcome [2]: inactive
outcome [1]: inactive

OCCCCl
outcome [1]: inactive

Nc1c(Br)cc([N+](=O)[O-])cc1Br
outcome [1]: inactive

CCCCCCCC/C=C\CCCCCCCC(=O)OCC(O)CO (stereo not drawn)
outcome [1]: inactive

CCN(CC)c1ccc(N=Nc2ccccc2)cc1
outcome [2]: inactive
outcome [1]: inactive

Cc1ccc(S(=O)(=O)C(I)I)cc1
AC50 [1]: 62.8 µM (active)

CCc1cccc(C)c1N(C(=O)C(=O)O)C(C)COC (stereo not drawn)
outcome [1]: inactive

C[C@]12CC[C@H]3C(=CCc4cc(O)ccc43)[C@@H]1CCC2=O
AC50 [2]: 4.29 µM (active)
outcome [1]: inactive
outcome [4]: inactive
outcome [5]: inactive
outcome [6]: inactive
AC50 [7]: 15.8 µM (active)
outcome [8]: inactive
outcome [9]: inactive
outcome [10]: inactive
AC50 [3]: 13.9 µM (active)

CSc1ccc(O)cc1C
outcome [2]: inactive
outcome [1]: inactive

O=C(c1ccccc1)c1ccc(Cl)cc1
outcome [2]: inactive

O=C1c2ccccc2C(=O)c2c(Cl)cccc21
outcome [2]: inactive

Cc1cc(O)c(C(C)(C)C)cc1C(C)(C)C
outcome [2]: inactive
outcome [1]: inactive
AC50 [4]: 70.8 µM (active)
AC50 [5]: 87 µM (active)
AC50 [6]: 87.3 µM (active)
AC50 [7]: 30.9 µM (active)
AC50 [8]: 57.2 µM (active)
AC50 [9]: 34.3 µM (active)
AC50 [10]: 44.8 µM (active)

CN(C)C(C)(C)CO
outcome [1]: inactive

CC(C)(C)c1cc(CCC(=O)NCCCCCCNC(=O)CCc2cc(C(C)(C)C)c(O)c(C(C)(C)C)c2)cc(C(C)(C)C)c1O
outcome [1]: inactive

CN1CN(C)CN(C)C1
outcome [1]: inactive

CCCCOC(=O)C(C)O (stereo not drawn)
outcome [1]: inactive
outcome [4]: inactive
outcome [5]: inactive
outcome [6]: inactive
outcome [7]: inactive
outcome [8]: inactive

CCCCCCCCCCCC(=O)Cl
outcome [1]: inactive

CC1=CCC(=O)O1
outcome [1]: inactive

COc1ccccc1C=O
outcome [1]: inactive

CC(C)(C)c1cc(CCC(=O)OCC(COC(=O)CCc2cc(C(C)(C)C)c(O)c(C(C)(C)C)c2)(COC(=O)CCc2cc(C(C)(C)C)c(O)c(C(C)(C)C)c2)COC(=O)CCc2cc(C(C)(C)C)c(O)c(C(C)(C)C)c2)cc(C(C)(C)C)c1O
outcome [1]: inactive

Cc1cc(C)c(O)c(C(C)(C)C)c1
outcome [1]: inactive

O=C=NCc1cccc(CN=C=O)c1
outcome [1]: inactive

CCc1cc(Cc2cc(CC)c(N)c(CC)c2)cc(CC)c1N
outcome [1]: inactive
outcome [4]: inactive
outcome [5]: inactive
outcome [6]: inactive
AC50 [7]: 68 µM (active)
outcome [8]: inactive
outcome [9]: inactive
outcome [10]: inactive

O=C1C=CC(=O)N1c1ccc(Cc2ccc(N3C(=O)C=CC3=O)cc2)cc1
AC50 [1]: 157 µM (active)
AC50 [4]: 29.1 µM (active)
outcome [5]: inactive
outcome [6]: inactive
AC50 [7]: 75.2 µM (active)
AC50 [8]: 74.4 µM (active)
AC50 [9]: 86.3 µM (active)
AC50 [10]: 68 µM (active)

Cc1cnccn1
outcome [1]: inactive

CCN=c1cc2oc3cc(NCC)c(C)cc3c(-c3ccccc3C(=O)OCC)c-2cc1C
AC50 [1]: 32 µM (active)
AC50 [4]: 16 µM (active) and 6.62 µM (active)
AC50 [5]: 59.6 µM (active) and 36.8 µM (active)
AC50 [6]: 17.8 µM (active) and 31.3 µM (active)
AC50 [7]: 67.5 µM (active) and 58.2 µM (active)
AC50 [8]: 21.9 µM (active) and 32 µM (active)
AC50 [9]: 60.8 µM (active) and 63.2 µM (active)
AC50 [10]: 35.8 µM (active) and 44.5 µM (active)
